APOBEC3G inh: APOBEC3G DNA deaminase inhibitors, primary screen, biochemical, fluorescence, single-stranded DNA substrate, uHTS | AID 493012, 2011 | DNA dC->dU-editing enzyme APOBEC-3G (Homo sapiens), Q9HC16 | actives 0.28% (n = 330,000) | inhibition, % at 20 µM | recombinant A3G, ssDNA deamination FAM/TAMRA fluorescence;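 active means inhibition of at least 40% at 20 µM, with no more than 30% in the related APOBEC3A deaminase screen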;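 further: plate controls were DMSO wells with A3G for no effect and wells lacking A3G enzyme for full effect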
Target sequence (Q9HC16 whole entry, looked up): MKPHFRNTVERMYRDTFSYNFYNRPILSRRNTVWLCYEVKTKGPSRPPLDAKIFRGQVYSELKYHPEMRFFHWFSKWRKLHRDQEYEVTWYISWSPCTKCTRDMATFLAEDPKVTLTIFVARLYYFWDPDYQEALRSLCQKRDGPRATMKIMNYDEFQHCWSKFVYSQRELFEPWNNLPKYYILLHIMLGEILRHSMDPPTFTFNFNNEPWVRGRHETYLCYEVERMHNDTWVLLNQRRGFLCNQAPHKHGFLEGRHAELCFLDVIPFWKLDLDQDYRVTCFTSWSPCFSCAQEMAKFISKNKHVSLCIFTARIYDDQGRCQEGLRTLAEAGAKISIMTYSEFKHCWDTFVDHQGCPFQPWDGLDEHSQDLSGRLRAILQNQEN
A3A deaminase: APOBEC3A ssDNA deaminase inhibitors, primary screen, selectivity assay for APOBEC3G inhibitor project, biochemical, FAM/TAMRA oligo cleavage fluorescence. DNA dC->dU-editing enzyme APOBEC-3A (Homo sapiens), P31941. recombinant A3A, FAM/TAMRA ssDNA deamination fluorescence. inhibition, % at 20 µM. actives 0.41% (n = 330,000). AID 493011, 2011;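 active means at least 40% inhibition at 20 µM here, with at most 30% in a related deaminase screen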;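 further: plate controls were A3A with DMSO for no effect and wells lacking A3A enzyme for full effect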
Target sequence (P31941 whole entry, looked up): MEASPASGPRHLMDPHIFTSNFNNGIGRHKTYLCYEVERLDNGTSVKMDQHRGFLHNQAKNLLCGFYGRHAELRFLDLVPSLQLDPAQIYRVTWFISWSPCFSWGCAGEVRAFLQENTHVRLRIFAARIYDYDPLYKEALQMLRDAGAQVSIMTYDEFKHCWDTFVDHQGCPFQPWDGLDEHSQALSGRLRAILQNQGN
PfG6PD inh: PfG6PD enzyme inhibitors, primary screen, biochemical, fluorescence intensity, uHTS; glucose-6-phosphate dehydrogenase-6-phosphogluconolactonase (Plasmodium falciparum 3D7); inhibition, % at 20 µM; PfGluPho enzyme, NADPH resazurin-diaphorase fluorescence; actives 0.78% (n = 350,000);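 active means inhibition reaching at least a set limit at 20 µM in the primary screen, cut at about 59% in these data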;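 further: 0% = DMSO wells with substrate and 100% = DMSO wells lacking glucose-6-phosphate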
H9c2 TAG inh: inhibitors of triacylglycerol accumulation, primary screen, cell-based, uHTS, fluorescence, H9c2. inhibition, % at 12.5 µM. H9c2 cells, Nile Red lipid (TAG) fluorescence; cells loaded with 200 µM oleic acid. actives 0.66% (n = 230,000). AID 651582, 2012;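 active means pattern-corrected inhibition of lipid staining of at least 50% with the nuclear-stain viability signal not falling by more than 50%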;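 further: 0% = DMSO wells and 100% = triacsin C control wells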
NadD inh: inhibitors of S. aureus NadD, primary screen, biochemical, colorimetric, uHTS; Nicotinate-nucleotide adenylyltransferase NadD (Staphylococcus aureus N315); purified NadD enzyme, colorimetric absorbance read-out; inhibition, % at 20 µM; actives 0.78% (n = 360,000); AID 602399, 2012; in the data active means inhibition above about 26%
Cardio protect: cardioprotection against H2O2-induced cell death, primary screen, uHTS, H9c2 cells, ATPLite luminescence; protection from H2O2 cell death, % at 20 µM; AID 588492, 2011; actives 0.63% (n = 360,000); H9c2 cardiomyocytes, H2O2 injury protection, 2 h;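 active means compounds giving at least 50% protection of heart cells from peroxide-induced death in the single-dose screen, raw or plate-pattern-corrected value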;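 further: 0% = DMSO wells with peroxide and 100% = DMSO wells without peroxide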
APOBEC3A confirm: APOBEC3A deaminase inhibitors, retest, confirmation, selectivity assay for APOBEC3G inhibitor project, biochemical, single concentration, fluorescence readout | shares compounds with A3A deaminase | recombinant A3A, ssDNA deaminase UDG fluorescence assay | inhibition, % at 20 µM | actives 63% (n = 1,400) | AID 493151, 2011;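 active means inhibition reaching a set limit, 80% of the first screen's cutoff, at 20 µM in any replicate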;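 further: plate controls were DMSO wells with A3A for no effect and wells lacking A3A enzyme for full effect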
UDG ctr A3A: E. coli UDG inhibitors, confirmation, counter-screen for APOBEC3A inhibitor project, biochemical, single concentration, fluorescence, FAM/TAMRA oligo; shares compounds with A3A deaminase; UDG counterscreen, FAM/TAMRA uracil oligo fluorescence; inhibition, % at 20 µM; 1,000 tested, under 10 active; AID 504714, 2011; call rule not given here
The depositor's hits bear a star; . = no result shown. Compounds with a hit are over-represented: about 2.9% of the library has one in this group of screens.

SMILES | APOBEC3G inh | A3A deaminase | PfG6PD inh | H9c2 TAG inh | NadD inh | Cardio protect | APOBEC3A confirm | UDG ctr A3A
CCn1nnnc1NCc1ccc(Cl)cc1 | -10 | -6 | -24 | . | 2 | -6 | . | .
Cc1ccc2c(c1)N(C)/C(=C/c1cccc[n+]1CCO)S2 | 16 | 48* | 8 | . | 12 | -13 | 83* | 2
N#Cc1ccccc1S(=O)(=O)N1CCN(C(=O)c2cc3c(s2)CCC3)CC1 | 14 | 51* | -7 | -6 | -3 | -2 | 36* | 1
Oc1[nH]c2ccccc2c1N=Nc1nc(Nc2ccccc2)nc(N2CCOCC2)n1 | 12 | 44* | -7 | 131 | 10 | 28 | 17 | .
CC(=O)c1cccc(NC(=O)c2cccc3c(-c4cccc(C(N)=O)c4)coc23)c1 | . | . | . | 8 | -3 | 6 | . | .
NC(=O)c1ccc(NC(=O)COC(=O)c2cc3c(s2)CCC3)cc1 | 15 | 55* | -9 | 1 | -2 | 9 | 43* | -3
COc1ccccc1C(=O)C1CCCN(C(=O)c2ccccn2)C1 (stereo not drawn) | -5 | -3 | 2 | . | -3 | 2 | . | .
CN1CCC(N(C)S(=O)(=O)c2ccc(NC(=O)COc3ccc(Br)cc3Cl)cc2)CC1 | -6 | 42* | 4 | 13 | -1 | -10 | 48* | 2
O=C(Cc1ccccc1)Nc1ncccn1 | -8 | -4 | 6 | -18 | -2 | 3 | . | .
COc1ccc(CCCc2nnc(SCC(=O)Nc3ccc(C)c(C)c3)o2)cc1 | 27 | 50* | -1 | . | 3 | 0 | 72* | 4
NC(=O)c1ccccc1Nc1nc2nc3ccccc3c(=O)n2cc1Br | -9 | -2 | 0 | . | . | . | . | .
O=C(CSc1ncccc1C(=O)O)Nc1ccc2c(c1)OCCO2 | -4 | -3 | -5 | . | -2 | 1 | . | .
CCn1c(C)nc2cc(C(=O)NNC(=O)c3ccc(C)cc3)ccc21 | -8 | 5 | 36 | -5 | 6 | 2 | . | .
COc1ccc(C(=O)Nc2ccc(OCC(F)(F)C(F)F)c(C(F)(F)F)c2)cc1OC | 0 | 1 | 29 | 36 | -17 | 7 | . | .
Cc1cc(/C=C2\SC(=S)NC2=O)c(C)n1-c1ccc(O)cc1 | 11 | 14 | -4 | 12 | 29 | -13 | . | .
CC(C)(CNc1ccc([N+](=O)[O-])cc1Cl)N1CCOCC1 | -13 | -3 | -10 | . | 2 | -4 | . | .
O=C(Nc1cc2c(cc1Br)OCCCO2)c1ccccc1 | 2 | 55* | 6 | . | -5 | -2 | 1 | .
Cc1ccc(S(=O)(=O)/N=C2/NC(=O)/C(=C/c3ccc(Br)o3)S2)cc1 | -6 | 52* | -17 | . | 9 | -4 | -5 | 1
Cc1onc(-c2ccccc2Cl)c1C(=O)Nc1ccc(Cl)cn1 | 16 | 60* | 5 | -3 | -5 | 0 | 1 | .
COc1cc(C(F)(F)F)ccc1C(=O)NCCc1ccco1 | -3 | -1 | -3 | . | 3 | -4 | . | .
CC1(C)Cc2ccccc2C(Nn2cnnc2)=N1 | -4 | -4 | 8 | . | 6 | 1 | . | .
COc1cc(CNn2c(C)n[nH]c2=S)cc(Cl)c1OCc1ccc(F)cc1 | -5 | -8 | 46 | . | 25 | -1 | . | .
COCCN(CC(=O)Nc1cccc(C)c1C)C(=O)CN1C(=O)NC2(CCCCC2)C1=O | 6 | 41* | 2 | -8 | 9 | 5 | 49* | 1
Cc1ccc(-c2noc(CC(=O)c3ccc([N+](=O)[O-])cc3)n2)cc1 | . | . | 24 | 0 | 12 | 2 | . | .
CCN1CCN(c2ccc(S(=O)(=O)N3CCCCC3)cc2NC(=O)Cc2ccccc2)CC1 | 11 | 57* | -7 | 3 | 4 | 10 | 64* | -2
SMILES | APOBEC3G inh | A3A deaminase | PfG6PD inh | H9c2 TAG inh | NadD inh | Cardio protect | APOBEC3A confirm | UDG ctr A3A
COc1ccc(S(=O)(=O)N(CCc2ccccc2)CC(=O)NC(C)C)cc1 | 11 | 50* | -13 | . | -1 | 6 | 48* | 2
CCCC(C(=O)NC1CCCC1)N(CC1CCCO1)C(=O)CNS(=O)(=O)c1ccc(F)cc1 (stereo not drawn) | 0 | -2 | -10 | . | -12 | -1 | . | .
O=C(CN1CCN(C2CCCCC2)CC1)c1c[nH]c2ccccc12 | 27 | 51* | -13 | 7 | 4 | 8 | 20 | .
COc1ccc2c(c1)N(C)/C(=C/c1cccc[n+]1C)S2 | 21 | 57* | 5 | . | 11 | -12 | 88* | -3
COc1ccccc1NCCC(=O)OCC(=O)NCc1ccco1 | 25 | 44* | -1 | -2 | 8 | 3 | 24* | 1
COc1ccc(CC(=O)N/N=C/c2ccc(-c3cccc(C(=O)O)c3)o2)cc1OC | 6 | 42* | 11 | 4 | 0 | 12 | 25 | .
C=CCn1cccc(C(=O)Nc2ccc(OC)c(Cl)c2)c1=O | -9 | 48* | 9 | . | 1 | -6 | -10 | 6
C[C@@H]1CCCCO[C@H](CN(C)Cc2ccc(Cl)c(Cl)c2)[C@H](C)CN([C@@H](C)CO)C(=O)c2cc(NC(=O)Nc3ccc(F)cc3)ccc2O1 | . | . | 17 | 48 | 22 | -16 | . | .
CCc1noc(C)c1C(=O)N1CCN(S(=O)(=O)c2ccc(C(C)=O)cc2)CC1 | 1 | 40* | 1 | -10 | 2 | 4 | -2 | .
COc1ccc(/C=N/Nc2cc(C)nc(-n3nc(C)cc3C)n2)cc1 | -5 | 0 | 20 | . | 5 | 36 | . | .
COCCn1c(SCc2cc(=O)n3cc(C)ccc3n2)nc2ccccc2c1=O | -10 | 2 | . | . | . | . | . | .
O=C(C1COc2ccccc2O1)N1CCc2ccccc21 (stereo not drawn) | 15 | 43* | 9 | . | -6 | -3 | 36* | 1
COc1cccc(NC(=O)CN(C)C(=O)c2ccc(S(=O)(=O)Nc3ccccc3F)cc2)c1 | -1 | -2 | -16 | -2 | -8 | 1 | . | .
CN(C)CCCNc1c2ccccc2nc2ccccc12 | 21 | 54* | -23 | . | -2 | -2 | 54* | 4
